Screens deposited in PubChem BioAssay by National Center for Advancing Translational Sciences (NCATS).
Mito fusion yeast: inhibitors of mitochondrial division or activators of mitochondrial fusion; 0.23% of 320,000 active; S. cerevisiae fusion-defective mutant growth rescue, CellTiterGlo 48 h; AID 485298; Potency, µM (titrated, usually from 46.1 µM), for the others: top-dose growth rescue (activation), actives largely listed as activators; further: % of control where 0% means no effect; nearly all actives have a fitted effect of over 45% in size
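Yeast fusion mutant, YPEG (non-fermentable carbon), compound, 48 h at 37C non-permissive; CellTiterGlo added, 10 min RT, luminescence read. Rescued growth = division inhibition.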
Abeta rescue: restores growth of yeast expressing A-beta42 peptide; Potency, µM (series often up to 46.1 µM), most hits filed as activators; 0.063% of 410,000 active; yeast expressing A-beta42, growth rescue, OD600, 48 h; response scale: 0% DMSO, 100% iron-clioquinol control; further: nearly all actives have a fitted effect of over 55% in size
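Yeast A-beta toxicity model in growth medium with pinned compounds, 48 h at 30 C; growth read as absorbance at 600 nm. Normalized to FeCl3/clioquinol equimolar mix (positive) and DMSO (negative).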
FUS yeast rescue: rescues growth of FUS-expressing yeast; S. cerevisiae FUS-expressing, growth rescue, OD600, 24 h; 0.24% of 390,000 active; Potency, µM (doses to about 76.6 µM), hits mostly activators;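 further: plate controls were DMSO vehicle for no effect and reference control for full effect; nearly all actives have a fitted effect of over 55% in size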
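Restored growth of FUS-toxic S. cerevisiae, read as 600 nm absorbance after 24 h at 30C in galactose medium (starting OD 0.005). Controls CP55940 and DMSO.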
aSyn rescue: alpha-synuclein toxicity inhibition in yeast; Yeast expressing alpha-synuclein, growth rescue, BacTiter-Glo, 24 h; Potency, µM (titrated, usually from 46.1 µM), inactives show top-dose growth rescue (activation), most hits filed as activators; 0.14% of 370,000 active; AID 652106; further: % of control where 0% means no effect; nearly all actives have a fitted effect of over 65% in size
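Readout is rescue of growth in alpha-synuclein-expressing yeast, so inhibitors of toxicity appear as activators. Growth after 24 hr at 30 deg C in galactose medium is quantified by luminescence.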
TDP43 rescue: rescues yeast growth from TDP-43 toxicity; TDP-43 expressing yeast growth rescue, BacTiter-Glo, 24 h; Potency, µM (series often up to 46.1 µM), for the others: at the top dose growth rescue (activation), hits mostly activators; 1.8% of 410,000 active; further: % of control where 0% means no effect; nearly all actives have a fitted effect of over 50% in size
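Cell-based yeast growth screen: TDP-43 expression induced in galactose, inoculum OD600=0.02 after raffinose pregrowth to mid-log. Read-out BacTiter-Glo luminescence at 24 hr, 30 deg C; inhibition of toxicity seen as signal increase.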
Numbers without * were called inactive; [ ] = dose if it differs, or a comment. An excerpt weighted towards active compounds, which were near 2.2% of everything screened. The call rests on the fitted dose curve; in most records, active means well fitted curve in the direction sought with a large enough effect; inconclusive means small, poorly fitted or top-dose-only effect, or another doubt; inactive means no such curve, though single readings can be large; an effect the other way counts as inactive or inconclusive. Potency means the concentration at half of the fitted maximal effect.

Screening COc1ccc(CCNC(=O)Cn2c(=O)n(-c3ccc(F)cc3)c(=O)c3sccc32)cc1OC returned Mito fusion yeast -4.4%, Abeta rescue inactive, FUS yeast rescue inactive, aSyn rescue 0.562µM* and TDP43 rescue 3.8%.
For Clc1ccc(-n2nnnc2Sc2ncnc3sccc23)cc1 the results were Abeta rescue inactive, FUS yeast rescue inactive, aSyn rescue -47.9% and TDP43 rescue 10µM*.
Screening Cc1ccc(Cl)cc1N1CCN(C(=O)CSc2nnc3n2C(C)(C)Cc2ccccc2-3)CC1 returned Mito fusion yeast 15.8µM*, Abeta rescue inactive, FUS yeast rescue inactive, aSyn rescue 5.7% and TDP43 rescue inconclusive.
For CCOc1ccc(OCCN2C(=O)NC3(CCCc4ccccc43)C2=O)cc1 (stereo not given) the results were Mito fusion yeast 2.8%, Abeta rescue inactive, FUS yeast rescue inactive, aSyn rescue 4.9% and TDP43 rescue 35.5µM*.
For CSc1ncc(Cl)c(C(=O)Nc2cccc(Cl)c2)n1 the results were Mito fusion yeast 6.1%, Abeta rescue inactive, FUS yeast rescue inactive, aSyn rescue 9.9% and TDP43 rescue 22.4µM*.
Screening Cc1c(CC(=O)N2CCC(C(=O)O)CC2)c(=O)oc2cc3c(cc12)CCC1(CCCCC1)O3 returned Mito fusion yeast 0.6%, Abeta rescue inactive, FUS yeast rescue inactive, aSyn rescue -1.9% and TDP43 rescue 6.6%.
Screening O=[N+]([O-])c1ccc2c(c1)-c1ccccc1C2=NO returned Abeta rescue inactive, aSyn rescue -18.9% and TDP43 rescue inconclusive.
For Cc1c(C(=O)O)oc2c1-c1nn(Cc3ccccc3Cl)cc1CC2 the results were Abeta rescue inactive, FUS yeast rescue inactive and TDP43 rescue 15.8µM*.
`COc1ccc(Nc2nc(N3CCOCC3)nc(N3CCOCC3)n2)cc1` gave Mito fusion yeast -6.9%, Abeta rescue inactive, FUS yeast rescue inactive, aSyn rescue -3.1% and TDP43 rescue -2.3%.
COc1ccc(CCNc2nc(-c3sc(C)nc3C)cs2)cc1OC was read as Mito fusion yeast 2.9%, Abeta rescue inactive, FUS yeast rescue inactive, aSyn rescue -0.1% and TDP43 rescue 22.4µM*.
`COC(=O)c1c(N(S(C)(=O)=O)S(C)(=O)=O)sc2c1CCN(c1ncc(C(F)(F)F)cc1Cl)C2` gave Mito fusion yeast -4.2%, Abeta rescue inactive, FUS yeast rescue inactive, aSyn rescue 7.4% and TDP43 rescue 4.6%.
`COC[C@@H](OC(C)=O)[C@H]1OCc2ccccc2[C@@H]1/C=C/c1ccccc1` gave FUS yeast rescue inactive.
`COc1cccc(-c2coc3c(C)c4oc(=O)c(CCC(=O)O)c(C)c4cc23)c1` gave Mito fusion yeast 18.7%, Abeta rescue inactive, FUS yeast rescue inconclusive, aSyn rescue -80.1% and TDP43 rescue -91.3%.
Screening CC1CC[C@@]2(OC1)O[C@H]1CC3[C@@H]4C[C@@H](O)[C@@]5(O)C[C@@H](O)[C@H](O)C[C@]5(C)[C@H]4CC[C@]3(C)[C@H]1[C@@H]2C (stereo not given in full) returned Mito fusion yeast -19.8%, Abeta rescue inactive, FUS yeast rescue inactive, aSyn rescue -8.5% and TDP43 rescue -6.9%.
For Cc1sc2ncnc(N(C)Cc3cccs3)c2c1C the results were Mito fusion yeast 6.2%, Abeta rescue inactive, FUS yeast rescue inactive, aSyn rescue 11.9% and TDP43 rescue 12.6µM*.
CC(C)C(c1nnnn1C1CCCC1)N1CCCc2ccccc21 (stereo not given) was read as Mito fusion yeast 9.4%, Abeta rescue inactive, FUS yeast rescue inactive, aSyn rescue 2.7% and TDP43 rescue 15.8µM*.
Cc1ccc(/C(=N\O)c2oc3c(C)c4oc(=O)cc(C)c4cc3c2C)cc1 was read as Mito fusion yeast 7.08µM*, Abeta rescue inactive, FUS yeast rescue inactive, aSyn rescue 16.6% and TDP43 rescue 0.0%.
`O=C(CCc1nc(-c2ccccc2F)no1)NCCc1ccc(F)cc1` gave FUS yeast rescue inactive.
For CCOc1ccc(Cl)cc1-c1cc(C(=O)NCC2CCCCC2)[nH]n1 the results were Abeta rescue inactive, FUS yeast rescue inactive, aSyn rescue -0.6% and TDP43 rescue 14.1µM*.
Cc1nc([N+](=O)[O-])c(Br)n1Cc1ccc(Cl)c(Cl)c1 was read as Mito fusion yeast 10.1%, Abeta rescue inactive, FUS yeast rescue inactive, aSyn rescue -10.0% and TDP43 rescue 14.1µM*.
CC(=O)c1cc(-c2ccccc2)n(CC(=O)NCc2ccccc2Cl)c1C was read as FUS yeast rescue inactive.
Screening COc1cc(C(=O)N2CCN(c3cccc(C)c3C)CC2)cc(OC)c1OC returned Mito fusion yeast 0.8%, Abeta rescue inactive, FUS yeast rescue inactive, aSyn rescue -4.1% and TDP43 rescue 22.4µM*.
Screening CC(=O)c1ccc(NC(=O)CCc2c(C)nc3c(c(C)nn3-c3ccc(C)cc3)c2C)cc1 returned Abeta rescue inactive, FUS yeast rescue inactive and TDP43 rescue 7.6%.
For C=CCN(c1ccccc1)S(=O)(=O)c1cccc(C(=O)Nc2ccc(N3CCOCC3)cc2)c1 the results were Mito fusion yeast 6.0%, Abeta rescue inactive, FUS yeast rescue inactive, aSyn rescue 0.9% and TDP43 rescue 14.1µM*.
For Cc1ccc(-c2nc3ccc(Cl)cn3c2Cc2cccc(Cl)c2)cc1 the results were Abeta rescue inactive, FUS yeast rescue inconclusive, aSyn rescue 28.9% and TDP43 rescue 20µM*.
For CCOC(=O)Nc1cccc(OCC(=O)Nc2ccc(OC)cc2OC)c1 the results were Mito fusion yeast 5.7%, Abeta rescue inactive, FUS yeast rescue inactive, aSyn rescue -3.7% and TDP43 rescue inconclusive.
For CC1CCN(c2ccc(C(=O)O)cc2NS(=O)(=O)c2ccc(C(C)(C)C)cc2)CC1 the results were FUS yeast rescue inactive.
`CCC(C)NC(=O)C1CCN(S(=O)(=O)c2ccc3[nH]c(=O)oc3c2)CC1` (stereo not given) gave FUS yeast rescue inactive.
`COc1ccc([C@@H]2[C@@H]3C(=O)N(C(C)(C)C)C(=O)[C@@H]3[C@]3(Cc4ccccc4)C(=O)N(c4ccccc4)C(=O)N23)cc1` gave Mito fusion yeast -1.6%, Abeta rescue inactive, FUS yeast rescue inactive, aSyn rescue -0.1% and TDP43 rescue 14.7%.
`CCOC(=O)[C@]12CCC=C1N(CCC1=CCCCC1)C(=O)[C@H](CC(=O)NCC1CCCCC1)C2` gave Abeta rescue inactive, FUS yeast rescue inconclusive, aSyn rescue 8.8% and TDP43 rescue 16.5%.
For CC(C)C[C@H](NC(=O)OC(C)(C)C)c1nnc(SCC(=O)Nc2ccc(Br)cc2)o1 the results were Mito fusion yeast 1.5%, Abeta rescue inactive, FUS yeast rescue inactive, aSyn rescue -0.8% and TDP43 rescue 0.316µM*.
Screening COCCNc1ncnc2c1c(-c1ccccc1)cn2-c1cccc(Cl)c1 returned Mito fusion yeast 6.3%, Abeta rescue inactive, FUS yeast rescue inconclusive and TDP43 rescue 35.5µM*.
